ALOX12 inh: ALOX12 (human) lipoxygenase inhibition. AID 1671190. P18054. Potency, µM (doses to about 108 µM), for the others: at the top dose activity change, negative = inhibition, actives largely listed as inhibitors. purified 12hLO, xylenol orange hydroperoxide absorbance. hit rate 1.1% among 580,000
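Purified human 12hLO (150 nM final) in 25 mM Hepes, 0.01% Triton X-100, pH 7.0 was preincubated 15 min at room temperature with compound. Then 40 uM arachidonic acid was added, 30 min. Hydroperoxide was read by Fe-XO absorbance ratio 573/405 nm.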
PLK1 PBD inh: PLK1 (human) polo-box domain binding inhibition. P53350. Plk1 PBD binding of FITC phosphopeptide, fluorescence polarization. Potency, µM, for the others: max response, negative = inhibition, most hits filed as inhibitors. hit rate 2.8% among 360,000; further: series mostly up to about 57 µM; nearly all actives have a fitted effect of over 65% in size
VDR inh: blocks the human vitamin D receptor. VDR-SRC2-3 peptide fluorescence polarization, 2 h. Potency, µM, inactives show max response, negative = inhibition, most hits filed as inhibitors. hit rate 0.93% among 400,000
Target sequence (P11473 whole entry, looked up): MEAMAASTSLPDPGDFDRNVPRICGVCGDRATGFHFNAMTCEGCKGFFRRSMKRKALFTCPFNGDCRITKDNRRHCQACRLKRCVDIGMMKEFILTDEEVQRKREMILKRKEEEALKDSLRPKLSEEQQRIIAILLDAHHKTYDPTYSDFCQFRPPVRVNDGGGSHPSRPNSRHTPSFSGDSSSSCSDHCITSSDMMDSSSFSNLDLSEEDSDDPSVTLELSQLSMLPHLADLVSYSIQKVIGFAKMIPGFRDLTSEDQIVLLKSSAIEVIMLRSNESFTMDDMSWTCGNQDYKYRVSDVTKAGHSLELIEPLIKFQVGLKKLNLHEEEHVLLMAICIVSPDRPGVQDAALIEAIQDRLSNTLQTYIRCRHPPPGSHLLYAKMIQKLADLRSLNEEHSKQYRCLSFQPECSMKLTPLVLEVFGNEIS
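VDR–SRC2-3 interaction, FP format. Cmpds 23 nl via pintool, brief spin, 2 h ambient incubation.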
Sfp inh: blocks B. subtilis Sfp PPTase activity; Q9F4F7; Biochemical Sfp PPTase activity, qHTS; Potency, µM, for inactives: largest response in the series, negative = inhibition, actives largely listed as inhibitors; AID 1490; hit rate 3.5% among 310,000;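 further: the enzyme is Sfp with the accession as filed and its product quenches rhodamine fluorescence; 0% = enzyme reaction without inhibitor and -100% = no enzyme wells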
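Fluorescence-quenching assay: 15 nM Sfp-PPTase preincubated 15 min at room temperature with compound, then 5 uM rhodamine-CoA and 12.5 uM BHQ-2-labelled YbbR peptide added. Fluorescence (ex 525/em 598 nm) read at start and after 30 min; difference gives rate.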
An asterisk follows results filed as active; ? = inconclusive; · = no result given; ! = not confirmed by another sample; [ ] = remark or other dose. Rows were chosen to be rich in hits. Some 4.2% of all compounds tested hit in one or more screens of this group. The call rests on the fitted dose curve; in most records, active means well fitted curve in the direction sought with a large enough effect; inconclusive means small, poorly fitted or top-dose-only effect, or another doubt; inactive means no such curve, though single readings can be large; an effect the other way counts as inactive or inconclusive. Unless noted, on the % scale 0 is the no-effect control and ±100 the full control effect; potency means the concentration at half of the fitted maximal effect.

SMILES	ALOX12 inh	PLK1 PBD inh	VDR inh	Sfp inh
O=C(COc1cccc2ccccc12)N/N=C/c1ccccc1OCc1ccc(C(=O)O)cc1	14%	27µM*	4%	-18%
CCCCN1C(=O)C2Cc3c([nH]c4ccccc34)CN2C1=S (stereo not given)	-18%	-12%	-12%	56µM*
COc1cc(SC)ccc1C(=O)OCC(=O)NC1CC1	49%	-24%	-4%	27%
O=C(c1ccc(Cl)c(S(=O)(=O)N2CCCC2)c1)N1CCN(c2ccccc2)CC1	?	13µM*	32µM*	12%
COc1ccc(NS(=O)(=O)c2cccc(NC(=O)c3[nH]c(C)c(C(C)=O)c3C)c2)cc1	-29%	·	·	·
NC(Cc1ccc(Cl)cc1)c1csc(NC(=O)Nc2ccccc2)n1 (stereo not given)	?	-6%	·	·
COc1cc2c(cc1OC)n(CC(=O)NC1CCCCCC1)n1c(C)cc(=O)nc21	-1%	27µM*	-8%	3%
CCOC(=O)Cc1ccc(NC(=O)c2ccccc2Br)cc1	-10%	6%	7%	-5%
COc1cc(C2N(c3ccc(F)cc3)C(=O)C3CCCN32)cc(OC)c1OC (stereo not given)	73%	-3%	2%	0%
O=C1/C(=C/c2ccc(N3CCOCC3)o2)SC(=Nc2ccccc2)N1CCc1c[nH]c2ccccc12	·	27%	79µM*	2.8µM*
Cc1ccc(SCC(=O)OCc2csc(CC(=O)Nc3ccccc3C)n2)cc1C	-22%	-5%	16%	·
O=C(C1CCCC1)N1CCC(Oc2cccnc2)C1 (stereo not given)	13%	·	·	·
COc1ccc(NC(=O)COc2ccc(C(=O)OCC(=O)N(C(C)C)C(C)C)cc2OC)cc1	-23%	24µM*	-8%	24%
Oc1ccc(-c2nc3ccc4ccccc4c3c3c2CCC3)cc1O	2µM*	-12%	-24%	-9%
C=CCNC(=S)NC(=O)c1ccc(C)c(Br)c1	35µM*	-10%	-8%	-8%
Cc1ccc(Nc2nc(C3CC3)cs2)cc1	·	·	·	45µM*
Clc1cccc(-c2nn3c(Cn4cnc5ccccc54)nnc3s2)c1	10µM*!	11µM*	?	20µM*
CN(C)c1ccc(C(=O)OCC(=O)NC2CCCCCC2)cc1	-9%	-10%	4%	-18%
O=S(=O)(O)c1ccc2c(c1)-c1nc-2nc2[nH]c(nc3nc(nc4[nH]c(n1)c1ccc(S(=O)(=O)O)cc41)-c1ccc(S(=O)(=O)O)cc1-3)c1ccc(S(=O)(=O)O)cc21	·	·	25µM*	?
O=C(c1ccc(N2CCOCC2)cc1)N1CCCC(Nc2ccccc2)C1 (stereo not given)	-3%	9.5µM*	?	14%
COc1ccc(S(=O)(=O)Oc2ccc3c(c2)O/C(=C\c2cc(OC)c(OC)c(OC)c2)C3=O)cc1	6%	·	·	·
Cc1cc(C)cc(-n2nnc(C(=O)NCc3ccc(Cl)cc3)c2N)c1	17%	2%	2%	9%
CC1(C)Cc2sc3c(=O)n(Cc4c(Cl)cccc4Cl)cnc3c2CO1	13%	·	·	·
CC(/C=C1\SC(=S)N(CCCC(=O)Nc2ccc(C(=O)O)c(O)c2)C1=O)=C\c1ccccc1	·	27µM*	?	?
Cc1ccc(N=C2NN=C(c3cc(C)n(CC4CCCO4)c3C)CS2)cc1C (stereo not given)	35µM*	·	·	·
SMILES	ALOX12 inh	PLK1 PBD inh	VDR inh	Sfp inh
O=C1Nc2ccccc2CN(CC2CCCCC2)C12CCNC2 (stereo not given)	2%[6.33 µM]	·	·	·
O=C(c1ccc(F)cc1)C1CCN(C(=O)N2CCOCC2)CC1	0%	-2%	7%	-1%
CCCCOC(=O)Nc1nc2ccc(OC)cc2s1	3%	-5%	1%	-1%
CC1=C(C(=O)Nc2ccccc2)C(c2ccc(C)o2)n2c(s/c(=C/c3ccccc3)c2=O)=N1 (stereo not given)	321%	-1%	4%	13%
CN(C)c1ccc(C(=O)N2CCCC(Cn3cc(C(=O)N4CCCC4)nn3)C2)cc1 (stereo not given)	11%	·	·	·
CCC1Oc2ccc(NC(=O)c3ccccc3F)cc2CN(CCc2ccc(OC)c(OC)c2)C1=O (stereo not given)	2%	·	·	·
COCCOCC(=O)N1CCCC(c2nn(C)c(=O)n2C(C)C)C1 (stereo not given)	27%	·	·	·
CCCCC[C@H](O)C/C=C1/C(=O)C=C[C@@H]1C/C=C\CCCC(=O)O	·	·	50µM*	-12%
c1ccc(CSc2ccc(-c3ccco3)nn2)cc1	?	-24%	-25%	32µM*
O=C(c1n[nH]c2ccccc12)N1CCCCC1	5%	-19%	-21%	16%
CCCCCCCCCCSCCC(=O)O	40µM*	·	·	·
CCOC(=O)N1CCN(C(=O)CSCC(=O)N=c2sc3cc(OC)ccc3n2C)CC1	-17%	27µM*	?	·
Nc1cc(S(=O)(=O)Nc2cc(Cl)ccc2Cl)ccc1N1CCOCC1	?	1.9µM*	35µM*	11µM*
N#CC1=C(c2ccccc2)/C(=C/c2ccccc2)OC1=O	?	1.1µM*	?	?
CC1CCCCN1C(=O)C1COc2ccccc2O1 (stereo not given)	-1%	-4%	24%	14%
Cc1c(Cl)cccc1-n1c(-c2cccnc2)n[nH]c1=S	?	-5%	-8%	?
O=C(O)c1cccc(NC(=S)N/N=C/c2ccccc2OCc2cccc(Br)c2)c1	28µM*	?	?	?
CC(C)c1ccc(CN2C(=O)NC3(CCCCCC3)C2=O)cc1	-11%	27µM*	-17%	15%
Nc1nonc1C(=O)N/N=C/c1ccc(Br)o1	0%	-3%	6%	-15%
C=CCNC(=S)NCc1cccnc1	0%	-6%	-5%	79µM*
CCOc1ccc(-c2cc(C(=O)NC(C)C)c3ccccc3n2)cc1	-40%	·	·	·
Cc1ccc(/C=C/C(=O)N2CCN(S(=O)(=O)c3c(C)c(C)cc(C)c3C)CC2)o1	?	-27%	-49%	14µM*
O=c1c2cccnc2ncn1CC(O)c1ccc(C(F)(F)F)cc1 (stereo not given)	2%	·	·	·
O=S(=O)(c1ccc2c(c1)OCCO2)c1nc(-c2ccccc2)oc1NCCN1CCOCC1	25µM*	·	·	·
CCc1ccccc1NC(=O)CN(c1cccc(OC)c1)S(C)(=O)=O	60%	30µM*	30%	18%
SMILES	ALOX12 inh	PLK1 PBD inh	VDR inh	Sfp inh
CN(C)S(=O)(=O)N1CCN(C(=O)N2CCCCCC2)CC1	-7%	3%	2%	14%
CCc1cccc(NC(=O)CSc2nc(C)cs2)c1	27%	0%	·	·
CC(C)(C)c1cc[n+](/C(C(=S)Nc2ccccc2F)=C(/[O-])c2ccc3c(c2)OCCO3)cc1	-5%	-29%	-23%	20µM*
Oc1ccc(Br)cc1CNc1ccccn1	5%	17µM*	?	13%
COc1cc(C(=O)OCC(=O)NC(=O)NC2CCCCC2)cc(Cl)c1OC	4%	-4%	-23%	·
COCc1ccc2c(c1)c(OC(C)(C)C(=O)NCCCN1CCCC1=O)nn2Cc1cccnc1	-7%	·	·	·
Cc1cc(OC(=O)c2ccccc2Cl)c([N+](=O)[O-])c(=O)[nH]1	40µM*	2%	7%	13%
NCCc1cccc(CN2CCCC(CO)(CC3CC3)C2)c1 (stereo not given)	14%	·	·	·
COc1cccc(-n2c(SCC(=O)Nc3cc(C)on3)nc3c([nH]c4ccccc43)c2=O)c1	?	-3%	-13%	25µM*
COc1ccc(-c2cc(-c3n[nH]c(=S)n3-c3cc(OC)ccc3OC)[nH]n2)cc1	45µM*	-25%	-20%	?

Compound activity (PubChem BioAssay)
